This is a sample that favours compounds with a hit; in the whole collection about 2.6% have one here.
GLP1R inv ag – acts as inverse agonist at human GLP-1 receptor | P43220 | HEK293 GLP-1R CRE-luciferase, luminescence, 24 h; GLP-1R form is constitutively active | Potency, µM (series often up to 38.3 µM), most hits filed as inhibitors | 410,000 tested, 1.6% active; also: nearly all actives have a fitted effect of over 55% in size
Target sequence (P43220 whole entry, looked up): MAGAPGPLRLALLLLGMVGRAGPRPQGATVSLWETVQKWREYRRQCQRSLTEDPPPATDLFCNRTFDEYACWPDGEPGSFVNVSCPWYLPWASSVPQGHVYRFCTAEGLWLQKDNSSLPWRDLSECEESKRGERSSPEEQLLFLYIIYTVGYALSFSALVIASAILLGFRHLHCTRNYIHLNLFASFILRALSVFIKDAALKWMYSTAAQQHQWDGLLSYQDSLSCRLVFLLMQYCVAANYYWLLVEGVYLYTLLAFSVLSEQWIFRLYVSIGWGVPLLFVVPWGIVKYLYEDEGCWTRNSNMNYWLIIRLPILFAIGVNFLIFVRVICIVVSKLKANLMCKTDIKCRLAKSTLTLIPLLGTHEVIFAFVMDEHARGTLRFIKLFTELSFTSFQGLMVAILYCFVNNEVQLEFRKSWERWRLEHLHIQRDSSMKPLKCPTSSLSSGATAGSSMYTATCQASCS
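Assay principle: reduced luminescence from a cAMP-responsive reporter in HEK293 cells co-expressing a constitutively active GLP-1R. Conditions: 24 hr compound incubation, 37 deg C, 5% CO2.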
GLP1R cytotox – cytotoxicity in counter-screen for GLP-1R inverse agonists | HEK293 cAMP-luciferase reporter cells, luminescence, 24 h | Potency, µM (doses to about 38.3 µM), usual class: inhibitors | 410,000 tested, 0.13% active | AID 624418;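 also: loss of luciferase light is scored as toxicity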
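Step one: seed cells (200 cells/uL, DMEM with 10% Nu serum, 1% pen-strep). Step two: 12-hour incubation at 37 deg C. Step three: pin 23 nL compound, incubate 24 hr. Step four: add luciferase reagent, read luminescence 12 min later.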
BRCA1 expr act – increases BRCA1 expression; MCF7-BRCA1-FFLuc reporter, luminescence, 48 h; response scale: scaled: vehicle 0%, 10 µM genistein 100%; 380,000 tested, 1.1% active; Potency, µM (titrated, usually from 46.1 µM), actives largely listed as activators; AID 624202; also: nearly all actives have a fitted effect of over 80% in size
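48 h compound treatment of MCF7-BRCA1-FFLuc cells (phenol-red free MEM, 37 °C), then 15 min with luciferase substrate and luminescence imaging.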
GLP-1R agonist – activates the human GLP-1 receptor; P43220; HEK293 GLP-1R CRE-luciferase, luminescence, 4-6 h; cells express a hypersensitive GLP-1R form; Potency, µM (titrated, usually from 45.6 µM), usual class: activators; 380,000 tested, 0.007% active; AID 624172
Hits are given with their value; - = inactive; ? = inconclusive; . = no result given; [ ] = another dose, or the depositor's remark. Calls follow the shape of the dose curve; as a rule, active = well fitted curve in the direction sought with a large enough effect; inconclusive = small, poorly fitted or top-dose-only effect, or another doubt; inactive = no such curve, though single readings can be large; an effect the other way counts as inactive or inconclusive.

SMILES | GLP1R inv ag | GLP1R cytotox | BRCA1 expr act | GLP-1R agonist
C=C(C)COc1ccc(-c2ncncc2Oc2ccc(OC)cc2)c(O)c1 | 10µM | - | - | -
CCCNC(=O)c1ccc2nc(-c3ccccc3)c(-c3ccccc3)nc2c1 | 3.5µM | - | - | -
CC1CCC(NC(=O)c2ccc3nc[nH]c3c2)CC1 (stereo not drawn) | - | - | 11µM | -
CC(C)Oc1ccccc1-c1nc(SCC(=O)c2ccc(F)cc2)n[nH]1 | ? | - | . | .
COc1cc(/C=C(\C#N)C(=O)Nc2cccc(C(=O)O)c2)ccc1OCc1ccc(C)cc1 | - | - | 5µM | -
Cc1ccc(C(=O)c2c(C)oc3c2C(=O)C(=O)c2ccccc2-3)cc1 | ? | 5.01µM | - | -
Cc1ccc(Cn2ncc3c(N4CCN(c5ccccc5C)CC4)ncnc32)cc1 | 3.5µM | - | - | -
C=C(Br)Cn1c(CCC)nc2ccccc21 | 3.5µM | - | - | -
CCC(C(=O)Nc1ccc(F)cc1F)n1nc(-c2ccccc2)c2c(c1=O)CCCC2 (stereo not drawn) | ? | - | - | .
CCCSc1nsc(NC(=O)CC)n1 | - | - | ? | -
Fc1ccc(NC(=S)N/N=C/c2ccc(F)c(F)c2)cc1 | ? | - | - | -
Cc1cc(/C=C2/NC(=O)N(c3ccccc3)C2=O)c(C)n1-c1cccnc1 | - | - | 1.26µM | -
CC12C(=O)N(c3nccs3)C(=O)C1(C)C1CCC2O1 (stereo not drawn) | ? | ? | - | -
Cc1nn(CC(=O)c2ccccc2Cl)c(C)c1[N+](=O)[O-] | ? | - | 10µM | -
C=C1CCC2C(C)(CO)C(O)CCC2(C)C1C/C=C1\C(=O)OCC1O (stereo not drawn) | . | . | - | .
COc1cc(Cl)c(CN2CCCC(CO)(Cc3cccc(Cl)c3)C2)cc1OC (stereo not drawn) | 8.9µM | - | - | -
CCNC(=S)N1CCC(Cc2ccccc2)CC1 | ? | - | - | -
O=C(NCCSc1ccccc1)c1cncc(Br)c1 | - | - | 7.9µM | -
CC[N+]1(CC(=O)c2cccs2)CCCCC1 | . | . | - | .
CCCSc1nc2sc3c(c2c(=O)n1Cc1ccccc1)CC(C)(CC)OC3 (stereo not drawn) | ? | - | . | .
O=C(Nc1ccc(Cl)cc1)NC1CCCC1Cc1ccco1 (stereo not drawn) | 5.62µM | - | - | -
CC[C@H](C)[C@@H]1NC(=O)[C@@H](CC(C)C)NC(=O)[C@H](C(C)C)NC(=O)[C@H]2CSSC[C@H](NC1=O)C(=O)N2 | 4µM | ? | - | -
COc1ccc(/C=C/C(=O)NC(=S)Nc2ccccc2)cc1OC | - | - | - | -
O=C(O)COc1ccc(CCNS(=O)(=O)c2ccccc2)s1 | . | . | . | -
COC(=O)c1ccccc1NC(=O)CCC(=O)N1CCOc2ccccc21 | - | - | . | .
SMILES | GLP1R inv ag | GLP1R cytotox | BRCA1 expr act | GLP-1R agonist
O=C(/C=C/c1ccco1)Nc1nc(-c2ccccn2)cs1 | ? | ? | - | -
CC(C)Oc1ccc(Nc2ncnc3ccccc23)cc1 | ? | - | 2.51µM | -
COc1ccc(C2=Nn3c(nnc3-c3ccccc3OC)SC2)cc1OCC1CC1 | . | . | - | 4µM
Cn1cc(CCCC(=O)NCc2ccccc2Cl)c2ccccc21 | ? | - | . | .
CCOc1ccc(S(=O)(=O)N(CC(=O)NCCSCc2ccccc2)c2ccccc2)cc1 | - | - | - | -
COc1ccccc1C(=O)COC(=O)C1(C)CC1(Cl)Cl (stereo not drawn) | 10µM | - | - | -
C#C[C@@]1(OC(C)=O)CC[C@H]2[C@@H]3CCC4=CC(=O)CC[C@@H]4[C@H]3CC[C@@]21C | . | . | . | -
COc1ccc(/C=N/NC(=O)Cc2csc(Nc3cccc(C(F)(F)F)c3)n2)cc1C | 7.9µM | ? | - | -
Cc1ccc(/C=C/C(=O)c2ccccc2O)cc1 | ? | - | - | -
CCCCOc1ccc(CSc2ncn[nH]2)cc1 | - | - | 7.08µM | -
CCOC(=O)c1ccccc1NC(=O)COC(=O)Cc1ccccc1F | - | - | - | -
COc1cccc(N/C(SCc2ccccc2F)=C(/C#N)C(=O)NCc2cccs2)c1 | 5.01µM | - | - | -
CCCCCOc1ccc(C2c3c(oc4ccccc4c3=O)C(=O)N2c2nc(C)c(C)s2)cc1OCC (stereo not drawn) | - | - | . | .
NC(=O)NS(=O)(=O)c1ccc(N)cc1 | . | . | . | -
Cc1ccc(C)c(N2CCN(CCCNC(=O)Cn3cccc3C(=O)c3ccccc3)CC2)c1 | 5.01µM | - | - | -
Cn1/c(=N\NC(=O)c2ccccc2Cl)sc2ccccc21 | - | - | 11.2µM | -
C/C(=N\Nc1ccccn1)c1ccc(N2CCOCC2)cc1 | - | - | 4.47µM | -
CC1CCCN(c2ccc(C(=O)NCc3cccs3)cn2)C1 (stereo not drawn) | - | - | 10µM | -
O=C(CCSc1ccccc1)NCCSCc1ccccc1 | ? | - | - | -
C=CC[C@@H](CC(=O)N(CCO)Cc1ccccc1)C(=O)N[C@H](C)COC(=O)[C@@H](CC=C)Cc1ccc(F)cc1 | - | - | - | -
O=C(NC1CC1)c1cc2cc3ccccc3nc2s1 | - | - | 5.01µM | -
COc1cc2c(cc1OC)CN(c1ccc(C(F)(F)F)cn1)CC2 | ? | - | 13µM | -
COc1ccc(CCNC(=O)CCc2c(C)nc3c(c(C)nn3-c3ccc(C)c(C)c3)c2C)cc1OC | - | - | - | -
C[C@@H]1CN([C@H](C)CO)C(=O)CCCn2nncc2CO[C@H]1CN(C)C(=O)Nc1ccc(N2CCN(C)CC2)cc1 | - | - | - | -
Cc1ccc(NC(=O)Nc2cc(C(F)(F)F)c[nH]c2=O)cc1 | 10µM | - | - | -
SMILES | GLP1R inv ag | GLP1R cytotox | BRCA1 expr act | GLP-1R agonist
COc1cccc(NC(=O)N2CCN(c3cccc(C)c3)C(C)C2)c1 (stereo not drawn) | 10µM | - | - | -
Cc1oc(-c2ccc(C(=O)N(C)Cc3ccccc3)cc2)nc1CN1CCc2ccccc21 | 11.2µM | - | - | -
S=C1SCN(Cc2ccccc2)CN1Cc1ccccc1 | ? | ? | - | -
O=C(CSC1=NCCS1)Nc1nc2ccccc2s1 | - | - | 8.91µM | -
CCOC(=O)c1cnn(-c2ccc(Cl)cc2)c1C1CCN(C(=O)OC(C)(C)C)CC1 | 10µM | - | - | -
CC(C)=C1C(=O)NN(c2ccc(C)c(Cl)c2)C1=O | ? | - | - | -
CSc1ccccc1-c1nc(-c2ccncc2)no1 | - | - | 3.2µM | -
Cc1ccc(Cl)cc1NC(=O)CN1C(=O)C(C)(C)c2cc(S(=O)(=O)N3CCCCC3)ccc21 | ? | - | . | .
CC(C)C(=O)Nc1nnc(S(=O)(=O)N2CCCCCC2)s1 | - | - | - | -
CCCCN(CCCC)CC(O)c1cc(Cl)cc2c1-c1ccc(Cl)cc1/C2=C/c1ccc(Cl)cc1 (stereo not drawn) | . | . | . | -
Cc1ccc(C(C)C)cc1-n1nnc(-c2cccc(Cc3ccc4ccccc4c3)c2)c1C(C)O (stereo not drawn) | 3.55µM | - | - | -

Screening results from PubChem BioAssay.
